Drawing on PubChem BioAssay, this text covers z-score and composite z-score for twelve molecules.

The nature of test [1]: resazurin metabolic signal in HepG2 cells – cell-based, resazurin fluorescence, 24 h, PK04 Diversity Set, profiling panel (AID 1172). Further: test concentration not given here. The conditions noted are these: HepG2 viability, higher = more signal.
Test [2] is described as follows: budding yeast growth changes without added modifier – OD600, strain BY4716, 24 h, basal condition, primary screen (AID 1173). The settings on record: S. cerevisiae BY4716 growth, OD600, 24 h; higher = more signal, called active from +8 up or from −8 down.
The nature of test [3]: viability profiling in MM1S myeloma cells – cell-based, resazurin fluorescence, basal, 24 h, PK04 Diversity Set, profiling panel (AID 1174).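 Further: MM1S multiple myeloma cell line; test concentration not given here.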 The conditions noted are these: higher = more signal, called active from +8 up or from −8 down.
The target of test [4] is Dihydroorotate dehydrogenase (quinone), mitochondrial (Plasmodium falciparum (isolate 3D7)) (UniProt Q08210). In words: inhibition of P. falciparum DHODH – biochemical, C-terminal His tag, absorbance 600 nm, primary screen (AID 1175).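 Further: recombinant parasite enzyme with a five histidine tag at its C terminus; test concentration not given here.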 The conditions noted are these: PfDHODH enzyme, DCIP absorbance 600 nm; higher = more signal, called active from +8 up or from −8 down.
Test [5] is described as follows: inhibition of PAO1 biofilm formation – strain PAO1, LB-PBS medium, absorbance 600 nm, primary screen (AID 1176). Further: test concentration not given here. The conditions noted are these: P. aeruginosa PAO1 growth/biofilm, A600, 12 h; higher = more signal.
Test [6] in a line: growth modulation of vineyard yeast isolate – strain RM11-1a, OD600, basal, 24 h, primary screen (AID 1177).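 Further: cultures grown under basal conditions with no added stressor; test concentration not given here.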 The settings on record: S. cerevisiae RM11-1a growth, OD600, 24 h; higher = more signal, called active from +8 up or from −8 down.
The nature of test [7]: growth of efflux-deficient E. coli DRC39 – strain DRC39, OD650, 24 h, E. coli filamentation inducers, primary screen (AID 1178).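 Further: growth measured as culture turbidity by optical density at 650 nm; test concentration not given here.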 The settings on record: E. coli DRC39 acrAB, higher = more signal, called active from +8 up or from −8 down.
A short description of test [8]: growth of efflux-deficient E. coli DRC39 – strain DRC39, OD650, 48 h, E. coli filamentation inducers, primary screen (AID 1179).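 Further: screen aims at cell division blockers that make cells filament.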 The conditions noted are these: E. coli DRC39 delta-acrAB growth, higher = more signal, called active from +8 up or from −8 down.
A short description of test [9]: viability profiling in RPMI8226 myeloma cells – cell-based, resazurin fluorescence, basal, 24 h, PK04 Diversity Set, profiling panel (AID 1180).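 Further: RPMI8826 multiple myeloma cell line at 5000 cells per well; test concentration not given here.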 The conditions noted are these: higher = more signal. In general terms: Alamar Blue is a resazurin reagent that responds to reducing activity.
Test [10] has as its target E3 ubiquitin-protein ligase XIAP (Homo sapiens) (UniProt P98170). The test is described as follows: small molecules binding XIAP protein – biophysical, small-molecule microarray, fluorescence 635 nm, primary screen (AID 1181).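 Further: score merges 667 nm emission and signal to noise over triplicate slides.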 The settings on record: higher = more signal.

Calls of active or inactive are those of the source. Unless noted, how the calls were made is not given here.

Sequence of E3 ubiquitin-protein ligase XIAP (Homo sapiens) (P98170 whole entry, looked up): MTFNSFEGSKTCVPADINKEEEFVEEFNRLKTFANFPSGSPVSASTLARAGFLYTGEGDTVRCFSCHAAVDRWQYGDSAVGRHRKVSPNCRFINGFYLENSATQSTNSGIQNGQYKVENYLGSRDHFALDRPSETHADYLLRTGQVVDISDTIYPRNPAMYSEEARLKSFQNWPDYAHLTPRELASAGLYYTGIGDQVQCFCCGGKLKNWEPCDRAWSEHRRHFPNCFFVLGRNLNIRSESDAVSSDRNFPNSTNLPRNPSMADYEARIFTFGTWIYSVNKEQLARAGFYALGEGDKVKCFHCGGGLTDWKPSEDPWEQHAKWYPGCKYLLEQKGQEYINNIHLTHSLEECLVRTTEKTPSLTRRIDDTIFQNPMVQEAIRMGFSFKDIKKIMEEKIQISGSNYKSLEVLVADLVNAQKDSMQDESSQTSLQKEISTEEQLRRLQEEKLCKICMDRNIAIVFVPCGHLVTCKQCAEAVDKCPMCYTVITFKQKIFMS
Sequence of Dihydroorotate dehydrogenase (quinone), mitochondrial (Plasmodium falciparum (isolate 3D7)) (Q08210 whole entry, looked up): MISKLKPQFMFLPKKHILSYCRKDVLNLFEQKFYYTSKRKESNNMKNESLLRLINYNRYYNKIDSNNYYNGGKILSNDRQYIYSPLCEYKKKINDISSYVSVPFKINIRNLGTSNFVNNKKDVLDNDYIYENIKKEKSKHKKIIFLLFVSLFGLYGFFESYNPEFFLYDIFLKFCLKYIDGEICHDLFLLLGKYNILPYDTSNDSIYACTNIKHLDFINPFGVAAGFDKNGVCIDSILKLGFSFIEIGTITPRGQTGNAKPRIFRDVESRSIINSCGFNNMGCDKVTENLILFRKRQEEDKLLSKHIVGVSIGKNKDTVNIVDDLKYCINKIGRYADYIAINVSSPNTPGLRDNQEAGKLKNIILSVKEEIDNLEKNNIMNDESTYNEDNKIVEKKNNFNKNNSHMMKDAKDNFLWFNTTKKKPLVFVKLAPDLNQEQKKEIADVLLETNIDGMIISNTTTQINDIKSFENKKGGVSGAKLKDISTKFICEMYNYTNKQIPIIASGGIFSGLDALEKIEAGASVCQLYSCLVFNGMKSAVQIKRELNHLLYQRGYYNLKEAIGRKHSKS

On to `COC(=O)CC=C[C@@H](C)[C@@H](C=NOCC[C@@H]1C=C[C@H](OC(C)=O)[C@@H](COC(C)=O)O1)OC`, for which the z-score was -0.269 in test [1]; 0.557 (inactive) in test [2]; -0.104 (inactive) in test [3]; -0.242 (inactive) in test [5]; 0.47 (inactive) in test [6]; 0.157 (inactive) in test [7]. Besides, the z-score in test [8] was 0.138 (inactive); in test [9], -0.325. Besides, the composite z-score in test [4] is 0.558 (inactive); in test [10], 0.0506.

In the case of `CC(CCN1CCc2nc(-c3ccccc3)c(-c3ccccc3)cc2C1)=NOC[C@@H](O)[C@H]1O[C@@H]2OC(C)(C)O[C@@H]2[C@H]1O`, the z-score in [1] is -0.31; in test [2] it was -3.84 (inactive); in test [3], -1.06 (inactive); in test [5], 0.359 (inactive); in [6], -0.187 (inactive); in test [7], 1.39 (inactive). Moreover, the z-score in test [8] was 0.431 (inactive); in test [9], -0.776. Also, the composite z-score in test [4] was -0.897 (inactive); in test [10] it was 0.145.

On to `COC(=O)CC=C[C@@H](C)[C@@H](C=NOC(C)CN1CCCc2nc(C)c(C)cc21)OC` (stereo not given in full), for which the z-score was -0.412 in test [1]; 0.0692 (inactive) in test [2]; 0.141 (inactive) in test [3]; -0.537 (inactive) in [5]; -0.151 (inactive) in test [6]; -0.222 (inactive) in [7]. The figures for the z-score in [8] and in test [9] were -0.0403 (inactive) and -1.26, respectively. The composite z-score in test [4] was -0.781 (inactive); in [10], 0.137.

Take `O=C1[C@H]2[C@H]3[C@H](O)[C@H](O)CC(=NO[C@@H]4O[C@H](CO)[C@@H](O)[C@H](O)[C@H]4O)[C@H]3CC[C@H]2C(=O)N1c1cccc(Oc2ccccc2)c1`: the z-score is 0.648 in test [1]; 0.439 (inactive) in test [2]; -0.0137 (inactive) in [3]; -0.708 (inactive) in [5]; -0.929 (inactive) in test [6]; -0.0313 (inactive) in [7]. Moreover, the z-score in test [8] is -0.49 (inactive); in [9], 0.394. Moreover, the composite z-score is 0.0087 (inactive) in test [4] and -0.0773 in test [10].

As for `C#CCCCON=C1C[C@@H](O)[C@@H](O)[C@@H]2[C@@H]3C(=O)N(CC)C(=O)[C@@H]3CC[C@@H]12`, the z-score in test [1] was -0.245; in test [2], 0.961 (inactive); in test [3], -0.529 (inactive); in test [5] it was 0.07 (inactive); in test [6], 0.375 (inactive); in test [7], 0.0322 (inactive). Besides, the z-score is -0.569 (inactive) in [8] and -0.244 in [9]. Also, the results for the composite z-score in test [4] and in test [10] were -0.367 (inactive) and -0.0473, respectively.

As for `COC(=O)[C@H](C)NC(=O)CCC1CC(OC(=O)NCc2ccc3c(c2)OCO3)CC2(CCCC(COC(=O)NCC(c3ccccc3)c3ccccc3)O2)O1` (stereo not given in full), the z-score in test [1] is 0.0245; in test [2], -1.23 (inactive); in test [3], 0.177 (inactive); in test [5], -0.895 (inactive); in [6], 0.0477 (inactive); in test [7], -0.341 (inactive). In addition, the z-score is 0.532 (inactive) in [8] and -0.0511 in test [9]. For the same molecule, the figures for the composite z-score in test [4] and in [10] were -2.67 (inactive) and -0.0734, respectively.

As to `CCOC(=O)[C@H](Cc1ccccc1)NC(=O)CCC1CC(OC(=O)NCCc2ccc(F)cc2)CC2(CCCC(COC(=O)NCCc3ccccc3OC)O2)O1` (stereo not given in full), the z-score is -0.0425 in test [1]; 0.456 (inactive) in [2]; -0.288 (inactive) in test [3]; 0.626 (inactive) in [5]; 0.476 (inactive) in [6]; -0.0222 (inactive) in test [7]. For the same molecule, the z-score was -1.19 (inactive) in test [8] and 0.0228 in test [9]. The composite z-score in test [4] was -0.732 (inactive); in test [10], -0.0796.

Regarding `COC(=O)[C@@H]1CC[C@H](C)[C@@H](c2ccc(C)cc2)N1C(=O)c1ccc(C=NOC[C@@H](C)[C@H](OCc2ccccc2)C(C)C)cc1`, the z-score in test [1] is -0.625; in test [2], -2.56 (inactive); in [3], -0.795 (inactive); in test [5], -1.16 (inactive); in test [6], -2.18 (inactive); in test [7] it was 0.413 (inactive). The z-score in test [8] was -1.07 (inactive); in test [9], -0.987. The composite z-score in [4] is -0.869 (inactive); in test [10], -0.135.

Consider `C#CCCCON=C1C[C@@H](O)[C@@H](O)[C@@H]2[C@@H]3C(=O)N(CCC(=O)OCC)C(=O)[C@@H]3CC[C@H]12`, for which the z-score in test [1] was -1.1; in [2], -4.65 (inactive); in test [3] it was -0.307 (inactive); in test [5] it was -0.191 (inactive); in [6] it was -1.71 (inactive); in test [7] it was 0.0851 (inactive). For the same molecule, the z-score in test [8] was 0.1 (inactive); in test [9], -0.192. Moreover, the composite z-score in test [4] is -0.937 (inactive); in test [10], -0.232.

Take `COc1ccc(O[C@H]2C=C[C@@H](c3ccccc3)O[C@@H]2COC(=O)CCC(C)=NO[C@@H]2O[C@H](COC(C)=O)[C@@H](OC(C)=O)[C@H](OC(C)=O)[C@H]2OC(C)=O)cc1`: the z-score in test [1] was 0.0729; in test [2], 1.64 (inactive); in [3], -0.169 (inactive); in test [5] it was -0.585 (inactive); in test [6], 1.37 (inactive); in test [7], 0.486 (inactive). Besides, the z-score in test [8] was 0.167 (inactive); in test [9], 0.111. The results for the composite z-score in test [4] and in test [10] were 0.671 (inactive) and 0.461, respectively.

`C=CC[C@@H]1C=C[C@H](ON=C(C)CCC(=O)OC[C@H]2O[C@H](c3ccccc3)C=C[C@@H]2Oc2ccc(OC)cc2)[C@@H](CO)O1`: the z-score in test [1] is 0.0276; in test [2], 0.31 (inactive); in test [3], -0.517 (inactive); in test [5] it was 0.347 (inactive); in [6] it was -0.0293 (inactive); in test [7], 0.741 (inactive). In addition, the z-score was 1.15 (inactive) in [8] and -0.212 in [9]. Further, the composite z-score is -0.582 (inactive) in [4] and -0.0272 in test [10].

Regarding `COC(=O)[C@@H]1CC[C@H](C)[C@@H](c2ccc(C)cc2)N1C(=O)c1ccc(C=NO[C@@H](C)c2cn([C@H](CO)Cc3ccccc3)nn2)cc1`, the z-score in [1] is -1.27; in test [2], -0.476 (inactive); in [3] it was -1.93 (inactive); in test [5], 0.171 (inactive); in test [6] it was 1.35 (inactive); in test [7], 0.836 (inactive). In addition, the z-score in test [8] is 0.161 (inactive); in [9], -1.16. In addition, the results for the composite z-score in [4] and in [10] were -1.41 (inactive) and -0.102, respectively.
